# Screens: PubChem BioAssay, National Center for Advancing Translational Sciences (NCATS)
# Six1-Eya2 inh = blocks human Six1 binding to Eya2. AID 651725. AlphaScreen GST-Six1/His-Eya2 binding, biochemical; stronger effect = lower value. 0.56% of 360,000 active. Q15475+O00167. activity change, % (no concentration beside the values); in the data active = activity change below about -65%; inconclusive = mostly about -30% to -63%; note: % is set by controls: 0 for no effect and ±100 for the full control effect
# Target sequence (O00167 whole entry, looked up): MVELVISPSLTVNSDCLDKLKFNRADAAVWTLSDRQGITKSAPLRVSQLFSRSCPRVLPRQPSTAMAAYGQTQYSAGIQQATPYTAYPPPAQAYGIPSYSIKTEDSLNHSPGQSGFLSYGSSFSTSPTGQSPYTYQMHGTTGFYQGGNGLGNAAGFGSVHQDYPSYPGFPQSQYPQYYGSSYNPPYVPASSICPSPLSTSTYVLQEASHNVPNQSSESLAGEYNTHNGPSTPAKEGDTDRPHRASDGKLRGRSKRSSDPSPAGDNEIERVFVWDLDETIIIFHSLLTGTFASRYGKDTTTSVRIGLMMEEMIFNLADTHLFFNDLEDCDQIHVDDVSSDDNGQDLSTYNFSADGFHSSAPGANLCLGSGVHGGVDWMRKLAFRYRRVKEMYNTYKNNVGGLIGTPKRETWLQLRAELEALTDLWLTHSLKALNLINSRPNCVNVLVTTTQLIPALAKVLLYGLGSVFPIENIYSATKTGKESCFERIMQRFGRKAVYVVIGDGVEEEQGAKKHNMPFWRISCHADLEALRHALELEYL
# Target sequence (Q15475 whole entry, looked up): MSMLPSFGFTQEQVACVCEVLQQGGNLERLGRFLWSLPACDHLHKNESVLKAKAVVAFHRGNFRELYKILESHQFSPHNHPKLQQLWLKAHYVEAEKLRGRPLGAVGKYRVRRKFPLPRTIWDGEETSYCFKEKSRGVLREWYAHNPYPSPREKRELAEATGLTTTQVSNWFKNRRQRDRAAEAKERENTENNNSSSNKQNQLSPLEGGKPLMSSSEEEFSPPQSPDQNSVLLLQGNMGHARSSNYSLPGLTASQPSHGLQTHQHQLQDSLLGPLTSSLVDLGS
#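 Six1/Eya2 binding was read as AlphaScreen signal after compounds were pinned into GST-Six1 plus His-tagged Eya2 (5X stock 250/500 nM) in pH 8.0 Tris/NaCl/TCEP buffer, beads added, then incubated 1 h, 37 C, dark.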
# G9a block = inhibitors of human histone lysine methyltransferase G9a | G9a H3K9 monomethylation, AlphaScreen, 2 h | Potency, µM (highest dose often 102 µM), without a hit: at the top dose activity, negative = inhibition, actives largely listed as inhibitors | 8.8% of 350,000 active | AID 504332; note: potency is the fitted concentration of half-maximal effect; % is set by controls: 0 for no effect and ±100 for the full control effect; nearly all actives have a fitted effect of over 75% in size
#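 AlphaScreen detection with an anti-monomethyl H3K9 antibody quantified product after a 2 h room-temperature reaction containing 500 nM biotinylated H3K9 peptide, 20 µM SAM and 20 nM enzyme, which had been preincubated 15 min with compound.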
# HP1b binding inh = inhibitors of HP1-beta chromodomain binding to methylated histone tails; P83916; AlphaScreen HP1-beta / biotin-H3K9me3 peptide binding; Potency, µM (titrated, usually from 114 µM), without a hit: at the top dose activity change, negative = inhibition, most hits filed as inhibitors; 0.56% of 390,000 active; note: potency is the fitted concentration of half-maximal effect; nearly all actives have a fitted effect of over 70% in size
#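 Compound inhibition of the preformed complex between 50 nM HP1-beta and 50 nM biotinylated H3K9me3 peptide was read by AlphaScreen. Buffer was PBS pH 7.4 with 0.01% Tween-20. Incubations ran 30 min at room temperature, with 10 ug/mL donor/acceptor beads.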
# JMJD2A Tudor inh = JMJD2A Tudor domain (human) inhibition; O75164; AlphaScreen JMJD2A-Tudor / H3K4me3 peptide binding; Potency, µM (doses to about 114 µM), for the others: at the top dose activity change, negative = inhibition, most hits filed as inhibitors; 4.4% of 390,000 active; note: potency is the fitted concentration of half-maximal effect; % is set by controls: 0 for no effect and ±100 for the full control effect; nearly all actives have a fitted effect of over 50% in size
# BAZ2B block = blocks human BAZ2B. AlphaScreen BAZ2B-H3K14Ac peptide displacement. Potency, µM (highest dose often 114 µM), inactives show top-dose activity change, negative = inhibition, hits mostly inhibitors. 4.4% of 360,000 active. AID 504333; note: potency is the fitted concentration of half-maximal effect; % is set by controls: 0 for no effect and ±100 for the full control effect; nearly all actives have a fitted effect of over 60% in size
#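 Complex of BAZ2B and biotin-H3K14Ac (50 nM apiece) forms over 30 min at RT, then faces library compounds up to 110 uM for another 30 min; AlphaScreen beads added, 20 min dark incubation, luminescence read.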
# CtBP-E1A blk = CtBP/E1A binding inhibition; AID 651724; activity change, % (no concentration beside the values); AlphaScreen GST-E1A/His-CtBP binding, 1536-well; stronger effect = lower value; 0.49% of 340,000 active; in the data active = activity change below about -65%; inconclusive = mostly about -30% to -63%; note: % is set by controls: 0 for no effect and ±100 for the full control effect
#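 In 5 uL wells, 23 nL compound meets equimolar GST-E1A and His-CtBP (5X stock 125 nM each) for 2 h, 37 °C. Beads (5X, 50 ug/mL) then 1 h, 37 °C, dark.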
# An asterisk follows results filed as active; ? = inconclusive; . = no result shown; ! = a repeat was not active; [ ] = dose if it differs, or a comment. Compounds with a hit are over-represented: about 10% of the library has one in this group of screens. Unless noted, calls come from the whole dose curve; as a rule, active = well fitted inhibition curve with a large enough effect; inconclusive = small, poorly fitted or top-dose-only effect; inactive = no such curve, though single readings can be large or run the other way.
SMILES,Six1-Eya2 inh,G9a block,HP1b binding inh,JMJD2A Tudor inh,BAZ2B block,CtBP-E1A blk
O=C(NCCc1ccc(Cl)cc1)c1ccc2c(c1)nc1n2CCOC1,.,?,25%[57 µM],8%,0%,.
Cc1ccccc1C(=O)Nc1ccc(S(=O)(=O)N2CCCC2)cc1,0,18%,35%,-7%,-3%,9
CN1CCC(=C2c3ccccc3C(O)c3ccccc32)CC1 (stereo not drawn),-2,?,54%,-7%,8%,.
Cc1cccc(C(=O)Nc2nnc(-c3ccncc3)o2)c1,-27,-7%,31%,?,22µM*,-25
CCOC(=O)c1nc2cc3n(c(CC(C)C)c-2c1C)CC(C)=C3C,-2,3.2µM*,25%,?,?,1
Cc1ccc(CNC(=O)Nc2ccc(F)cc2)n1C,0,50µM*,29%,?,-36%,-3
O=C1CC(=O)Nc2cc(S(=O)(=O)N3CCN(c4ccc([N+](=O)[O-])cc4)CC3)ccc2N1,-11,13µM*,44%,29%,50µM*,.
Cc1ccc(C(=O)N/C(=C\c2ccccc2)C(=O)NCc2ccncc2)cc1,5,-7%[0.0925 µM],10%,-4%,50µM*,-1
COc1ccc2[nH]cc(C(=O)CNc3nc(C)cs3)c2c1,-16,?,-1%,-5%[11.4 µM],50µM*,-10
Cc1cccc(-c2nsc(SCC(=O)N3CCCC3)n2)c1,0,40µM*,3%,2%,-5%,-9
O=C(Nc1nnc(-c2ccc(Cl)cc2)o1)c1cccc(N2C(=O)CCC2=O)c1,-26,60%[59 µM],23%,?,79µM*,?
COc1ccccc1N1CCN(CCCNc2cc(=O)n(C)c(=O)n2C)CC1,-3,22µM*!,.,.,-7%,3
COc1ccc(OC)c(N(C(=O)c2snc(C(N)=O)c2N)C(C(=O)NCc2ccccc2)c2ccc(O)cc2)c1 (stereo not drawn),1,-40%,-8%,-24%,-21%,-30
COc1ccc(-c2nc(SC(CC(=O)NCc3ccccc3)c3ccc(OC)c(OC)c3)n[nH]2)cc1 (stereo not drawn),?,45µM*,15%,-19%,-20%,.
COc1ccc(OC)c(C(=O)CSc2nnc(-c3cccnc3)n2C)c1,-3,18µM*,24%,-10%,-19%,2
O=C(Cc1ccccc1)Nc1ccccc1N1CCOCC1,-1,0%[0.0925 µM],48%,4%,-7%,5
Cc1cccc(C)c1NC(=O)Cn1cc(C=O)c2ccccc21,4,1%,13%,-20%,0%,0
CCC(C)NC(=O)CSc1nc2cc3c(cc2c(=O)n1CCCCCC(=O)NCc1ccc(OC)cc1)OCO3 (stereo not drawn),.,4%[59 µM],35%,-3%,3%,.
CCOc1ccc(NC(=O)c2cc(=O)[nH]c3ccccc23)cc1,-5,.,10%,-16%,56µM*,1
C/C(=N/NC(=O)c1ccc(Br)o1)c1cccc(NC(=O)c2ccc(C)o2)c1,-8,24%[59 µM],-10%,50µM*,-36%,-2
Cc1cc(Cl)cc(C)c1OCCCCN1CCOCC1,2,?,39%,-15%,10%,4
N#Cc1nc(-c2ccccc2)oc1N1CCC(C(N)=O)CC1,1,-2%,-5%,-18%,-5%,-9
CCCCC(=O)NC(c1ccc(N(C)C)cc1)c1ccc2cccnc2c1O (stereo not drawn),-70*,40µM*,?,18µM*,20µM*,-91*
c1nc(NCc2ccc3c(c2)OCO3)c2[nH]cnc2n1,.,.,34%,-12%,.,.
